Experimental data as given in the supplement of paper PMC10849652.
Of roughly 7,900 targets only a part is listed; those with a hit were picked by preference. About 0.6% of all pairs of compound and target were hits.

Legend:
Test in all cases: log2 fold change, soluble protein after heating vs DMSO (PISA); higher = thermal stabilisation; K562 cells, 10 uM, 30 min; active = over 0.2 and 3.5 SD of the protein, either way, in both replicates (recomputed)
[1] = compound: COC1=CC=C(C=C1)CN2C=CC3=C2C=C(C=C3)C(=O)NO
Outline: (§1)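 K562 cells at 2×10^6 cells/mL were treated with 10 μM compound for 30 min. Aliquots were heated for 3 min across 48°C-58°C, pooled, and extracted in PBS with 0.5% NP-40 at 4°C; soluble protein was the supernatant after 21,000xg for 90 min. Soluble protein was quantified by TMTpro 16plex LC-MS/MS with channel sums equalised, and reported as log2 fold change in thermal stability against DMSO controls, with values from duplicates.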

filanesib = compound: CON(C)C(=O)N1N=C(c2cc(F)ccc2F)S[C@@]1(CCCN)c1ccccc1 [filanesib]
Outline: as §1

zotarolimus = compound: CO[C@H]1C[C@@H]2CC[C@@H](C)[C@@](O)(O2)C(=O)C(=O)N2CCCC[C@H]2C(=O)O[C@H]([C@H](C)C[C@@H]2CC[C@H](n3cnnn3)[C@H](OC)C2)CC(=O)[C@H](C)/C=C(\C)[C@@H](O)[C@@H](OC)C(=O)[C@H](C)C[C@H](C)/C=C/C=C/C=C/1C [zotarolimus]
Outline: as §1

idasanutlin = compound: COc1cc(C(=O)O)ccc1NC(=O)[C@@H]1N[C@@H](CC(C)(C)C)[C@](C#N)(c2ccc(Cl)cc2F)[C@H]1c1cccc(Cl)c1F [idasanutlin]
Outline: as §1

alisertib = compound: COc1cc(Nc2ncc3c(n2)-c2ccc(Cl)cc2C(c2c(F)cccc2OC)=NC3)ccc1C(=O)O [alisertib]
Outline: as §1

[2] = compound: COc1cc2nc(-c3cc(F)ccc3O)nc(N[C@@H]3CNC[C@H]3C(C)(C)O)c2cc1OC
Outline: as §1

gefitinib = compound: COc1cc2ncnc(Nc3ccc(F)c(Cl)c3)c2cc1OCCCN1CCOCC1 [gefitinib]
Outline: as §1

[3] = compound: COc1cccc2cc(-c3nc([C@H]4CC[C@H](C(=O)O)CC4)n4ncnc(N)c34)[nH]c12
Outline: as §1

lapatinib = compound: CS(=O)(=O)CCNCc1ccc(-c2ccc3ncnc(Nc4ccc(OCc5cccc(F)c5)c(Cl)c4)c3c2)o1 [lapatinib]
Outline: as §1

pictilisib = compound: CS(=O)(=O)N1CCN(Cc2cc3nc(-c4cccc5[nH]ncc45)nc(N4CCOCC4)c3s2)CC1 [pictilisib]
Outline: as §1

[4] = compound: CS(=O)(=O)c1ccc(-c2cnc(N)c(C(=O)Nc3ccccc3)n2)cc1
Outline: as §1

crizotinib = compound: C[C@@H](Oc1cc(-c2cnn(C3CCNCC3)c2)cnc1N)c1c(Cl)ccc(F)c1Cl [crizotinib]
Outline: as §1

[5] = compound: C[C@@H]1COCCN1C2=NC(=NC(=C2)C3(CC3)S(=O)(=O)C)C4=C5C=CNC5=CC=C4
Outline: as §1

[6] = compound: C[C@H](C1=CC=C(C=C1)C(=O)NC2=C3C=CNC3=NC=C2)N
Outline: as §1

duvelisib = compound: C[C@H](Nc1ncnc2nc[nH]c12)c1cc2cccc(Cl)c2c(=O)n1-c1ccccc1 [duvelisib]
Outline: as §1

gandotinib = compound: Cc1cc(Nc2cc(CN3CCOCC3)c3nc(C)c(Cc4ccc(Cl)cc4F)n3n2)n[nH]1 [gandotinib]
Outline: as §1

tozasertib = compound: Cc1cc(Nc2cc(N3CCN(C)CC3)nc(Sc3ccc(NC(=O)C4CC4)cc3)n2)n[nH]1 [tozasertib]
Outline: as §1

[7] = compound: Cc1cc(SCc2sc(-c3ccc(C(F)(F)F)cc3)nc2C)ccc1OCC(=O)O
Outline: as §1

doramapimod = compound: Cc1ccc(-n2nc(C(C)(C)C)cc2NC(=O)Nc2ccc(OCCN3CCOCC3)c3ccccc23)cc1 [doramapimod]
Outline: as §1

ispinesib = compound: Cc1ccc(C(=O)N(CCCN)[C@@H](c2nc3cc(Cl)ccc3c(=O)n2Cc2ccccc2)C(C)C)cc1 [ispinesib]
Outline: as §1

Measured: log2 fold change

GMEB1 (UniProt Q9Y692)
Chain of UniProt Q9Y692 (Q9Y692 whole entry, looked up): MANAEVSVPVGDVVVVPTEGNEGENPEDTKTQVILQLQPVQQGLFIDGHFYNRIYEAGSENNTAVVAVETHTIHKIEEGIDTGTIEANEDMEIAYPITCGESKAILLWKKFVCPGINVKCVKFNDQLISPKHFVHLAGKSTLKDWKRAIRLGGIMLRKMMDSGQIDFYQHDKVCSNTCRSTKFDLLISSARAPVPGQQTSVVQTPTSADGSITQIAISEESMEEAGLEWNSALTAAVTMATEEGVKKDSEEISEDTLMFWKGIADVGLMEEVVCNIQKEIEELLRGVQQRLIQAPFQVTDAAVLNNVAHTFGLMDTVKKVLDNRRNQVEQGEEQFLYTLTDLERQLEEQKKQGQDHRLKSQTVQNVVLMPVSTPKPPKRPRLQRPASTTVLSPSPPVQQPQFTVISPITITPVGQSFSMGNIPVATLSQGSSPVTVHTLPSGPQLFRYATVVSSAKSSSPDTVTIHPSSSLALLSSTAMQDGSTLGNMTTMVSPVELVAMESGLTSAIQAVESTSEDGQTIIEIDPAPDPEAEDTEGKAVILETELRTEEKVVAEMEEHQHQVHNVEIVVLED
inactive: [1] 0.049 | filanesib 0.205 | zotarolimus 0.042 | idasanutlin 0.027 | alisertib -0.041 | [2] -0.042 | gefitinib -0.049 | [3] 0.008 | lapatinib 0.031 | pictilisib -0.087 | [4] -0.036 | crizotinib 0.02 | [5] 0.04 | [6] -0.045 | duvelisib 0.025 | gandotinib -0.11 | tozasertib 0.03 | [7] 0.049 | doramapimod -0.038 | ispinesib 0.01

HEXA (UniProt P06865)
Chain of UniProt P06865 (P06865 whole entry, looked up): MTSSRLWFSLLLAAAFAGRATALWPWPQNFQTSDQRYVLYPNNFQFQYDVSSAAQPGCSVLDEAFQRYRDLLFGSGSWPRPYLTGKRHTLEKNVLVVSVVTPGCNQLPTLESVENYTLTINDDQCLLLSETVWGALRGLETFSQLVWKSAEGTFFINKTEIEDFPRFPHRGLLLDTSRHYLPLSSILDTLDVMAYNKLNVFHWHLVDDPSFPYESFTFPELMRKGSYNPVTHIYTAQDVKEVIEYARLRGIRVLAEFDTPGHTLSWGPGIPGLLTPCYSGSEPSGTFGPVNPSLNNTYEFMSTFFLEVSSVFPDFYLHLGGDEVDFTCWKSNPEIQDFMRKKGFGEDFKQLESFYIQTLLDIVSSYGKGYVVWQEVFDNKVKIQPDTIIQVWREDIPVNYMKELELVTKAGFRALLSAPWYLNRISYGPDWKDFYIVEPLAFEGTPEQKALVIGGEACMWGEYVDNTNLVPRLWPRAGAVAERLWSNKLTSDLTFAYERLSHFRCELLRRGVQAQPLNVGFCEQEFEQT
inactive: [1] 0.028 | filanesib -0.066 | zotarolimus -0.015 | idasanutlin -0.012 | alisertib -0.095 | [2] 0.01 | gefitinib -0.005 | [3] 0.035 | lapatinib 0 | pictilisib 0.03 | [4] 0.016 | [5] 0.02 | [6] -0.015 | duvelisib 0.049 | gandotinib 0.015 | tozasertib 0.002 | [7] -0.02 | doramapimod -0.016 | ispinesib -0.124
active: crizotinib -0.785

HTATIP2 isoform 3 (UniProt Q9BUP3)
Chain of UniProt Q9BUP3 (Q9BUP3 whole entry, looked up): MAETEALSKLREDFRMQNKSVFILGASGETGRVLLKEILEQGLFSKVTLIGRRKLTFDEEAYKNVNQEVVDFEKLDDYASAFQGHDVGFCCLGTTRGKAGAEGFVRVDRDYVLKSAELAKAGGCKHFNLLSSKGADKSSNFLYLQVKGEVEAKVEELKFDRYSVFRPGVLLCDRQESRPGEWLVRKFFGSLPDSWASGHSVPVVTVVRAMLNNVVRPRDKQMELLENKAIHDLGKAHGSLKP
active: zotarolimus 0.364 | duvelisib 0.294
inactive: [1] -0.003 | filanesib -0.091 | idasanutlin -0.031 | alisertib -0.029 | [2] -0.131 | gefitinib 0.066 | [3] 0.054 | lapatinib -0.015 | pictilisib 0.137 | [4] 0.014 | crizotinib -0.106 | [5] 0.023 | [6] -0.145 | gandotinib 0.003 | tozasertib 0.013 | [7] 0.027 | doramapimod 0.003 | ispinesib -0.111

GALC (UniProt P54803)
Chain of UniProt P54803 (P54803 whole entry, looked up): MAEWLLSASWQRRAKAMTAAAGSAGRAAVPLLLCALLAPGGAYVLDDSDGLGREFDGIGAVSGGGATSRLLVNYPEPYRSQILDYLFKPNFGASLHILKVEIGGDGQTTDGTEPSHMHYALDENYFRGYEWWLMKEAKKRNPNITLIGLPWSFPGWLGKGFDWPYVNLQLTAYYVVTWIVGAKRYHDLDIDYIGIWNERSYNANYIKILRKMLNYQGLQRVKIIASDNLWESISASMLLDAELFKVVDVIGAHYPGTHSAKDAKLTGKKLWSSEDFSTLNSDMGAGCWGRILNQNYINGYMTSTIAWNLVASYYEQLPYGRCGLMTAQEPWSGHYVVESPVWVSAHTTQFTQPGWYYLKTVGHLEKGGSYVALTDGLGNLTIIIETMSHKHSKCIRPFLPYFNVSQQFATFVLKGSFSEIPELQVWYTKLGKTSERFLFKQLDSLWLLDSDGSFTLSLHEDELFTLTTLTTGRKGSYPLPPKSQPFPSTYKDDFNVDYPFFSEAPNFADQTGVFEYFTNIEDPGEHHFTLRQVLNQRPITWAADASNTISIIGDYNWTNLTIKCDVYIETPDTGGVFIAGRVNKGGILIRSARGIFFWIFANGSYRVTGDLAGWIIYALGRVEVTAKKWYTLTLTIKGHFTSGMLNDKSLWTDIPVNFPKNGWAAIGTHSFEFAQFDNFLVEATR
inactive: [1] 0.007 | filanesib -0.017 | zotarolimus -0.071 | idasanutlin -0.121 | alisertib 0.049 | [2] 0.099 | gefitinib -0.014 | [3] 0.066 | lapatinib 0.042 | pictilisib 0.159 | [4] 0.03 | crizotinib -0.023 | [5] 0.03 | [6] -0.012 | duvelisib -0.049 | gandotinib 0.008 | tozasertib 0.033 | [7] 0 | doramapimod -0.01 | ispinesib -0.135

HIP1 (UniProt O00291)
inactive: [1] 0.022 | filanesib -0.026 | zotarolimus 0.017 | idasanutlin -0.003 | alisertib -0.269 | [2] 0.029 | gefitinib 0.016 | [3] 0.047 | lapatinib 0.059 | pictilisib 0 | [4] 0.054 | crizotinib -0.131 | [5] 0.035 | [6] -0.002 | duvelisib 0.085 | gandotinib 0.029 | tozasertib -0.086 | [7] 0.027 | doramapimod 0 | ispinesib -0.033

GMEB2 (UniProt Q9UKD1)
Chain of UniProt Q9UKD1 (Q9UKD1 whole entry, looked up): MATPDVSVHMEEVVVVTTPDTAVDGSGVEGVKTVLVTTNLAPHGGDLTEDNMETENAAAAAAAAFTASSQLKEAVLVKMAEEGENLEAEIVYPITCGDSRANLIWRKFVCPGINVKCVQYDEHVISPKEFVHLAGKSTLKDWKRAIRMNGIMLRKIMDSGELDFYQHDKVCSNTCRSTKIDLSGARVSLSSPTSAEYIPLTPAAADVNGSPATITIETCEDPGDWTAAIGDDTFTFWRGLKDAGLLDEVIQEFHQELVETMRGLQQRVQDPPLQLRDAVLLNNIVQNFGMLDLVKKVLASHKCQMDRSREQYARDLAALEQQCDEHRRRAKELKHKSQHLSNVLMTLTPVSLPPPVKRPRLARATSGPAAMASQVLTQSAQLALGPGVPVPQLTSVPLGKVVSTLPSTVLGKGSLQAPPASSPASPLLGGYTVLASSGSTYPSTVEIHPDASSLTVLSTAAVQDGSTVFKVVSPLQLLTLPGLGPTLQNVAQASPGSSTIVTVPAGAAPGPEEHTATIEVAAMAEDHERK
inactive: [1] -0.027 | filanesib 0.04 | zotarolimus 0.03 | idasanutlin 0.073 | alisertib -0.009 | [2] 0.053 | gefitinib 0.038 | [3] 0.027 | lapatinib -0.022 | pictilisib 0.101 | [4] -0.012 | crizotinib 0.041 | [5] -0.063 | [6] -0.09 | duvelisib -0.028 | gandotinib -0.001 | tozasertib 0.051 | [7] 0.009 | doramapimod 0.053 | ispinesib 0.071

GTF2A1 (UniProt P52655)
Chain of UniProt P52655 (P52655 whole entry, looked up): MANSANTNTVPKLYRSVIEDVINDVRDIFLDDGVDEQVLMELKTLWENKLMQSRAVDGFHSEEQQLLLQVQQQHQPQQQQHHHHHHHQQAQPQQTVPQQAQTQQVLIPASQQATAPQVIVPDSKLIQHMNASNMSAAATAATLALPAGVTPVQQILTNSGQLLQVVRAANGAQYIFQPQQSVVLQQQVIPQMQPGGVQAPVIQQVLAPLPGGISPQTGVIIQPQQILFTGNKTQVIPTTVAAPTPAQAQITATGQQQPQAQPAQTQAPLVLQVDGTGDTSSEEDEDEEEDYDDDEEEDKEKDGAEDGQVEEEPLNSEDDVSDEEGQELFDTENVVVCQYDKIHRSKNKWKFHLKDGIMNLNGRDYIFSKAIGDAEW
inactive: [1] -0.102 | filanesib 0.031 | zotarolimus 0 | idasanutlin 0.012 | alisertib -0.126 | [2] -0.069 | gefitinib 0.111 | [3] 0.043 | lapatinib 0.006 | pictilisib 0.012 | [4] 0.061 | crizotinib 0.074 | [5] 0.061 | [6] -0.065 | duvelisib 0.082 | gandotinib 0.07 | tozasertib -0.027 | [7] -0.066 | doramapimod -0.107 | ispinesib 0.24

HNRNPK isoform 2 (UniProt P61978)
inactive: [1] 0.008 | filanesib -0.001 | zotarolimus -0.022 | idasanutlin -0.011 | alisertib -0.004 | [2] -0.035 | gefitinib 0.051 | [3] 0.049 | lapatinib -0.016 | pictilisib 0.004 | [4] -0.01 | crizotinib 0.072 | [5] 0.074 | [6] -0.028 | duvelisib 0.036 | gandotinib -0.108 | tozasertib -0.021 | [7] 0.052 | doramapimod -0.064 | ispinesib -0.025

HRAS (UniProt P01112)
Chain of UniProt P01112 (P01112 whole entry, looked up): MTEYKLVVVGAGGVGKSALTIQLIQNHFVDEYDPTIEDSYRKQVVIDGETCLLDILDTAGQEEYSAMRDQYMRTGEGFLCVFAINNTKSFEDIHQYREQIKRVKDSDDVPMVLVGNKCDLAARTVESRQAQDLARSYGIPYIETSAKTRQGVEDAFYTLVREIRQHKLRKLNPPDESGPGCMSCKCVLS
inactive: [1] 0.008 | filanesib -0.023 | zotarolimus -0.049 | idasanutlin 0.075 | alisertib -0.157 | [2] -0.044 | gefitinib 0.021 | [3] -0.015 | lapatinib 0.076 | pictilisib 0.012 | [4] -0.064 | crizotinib 0.18 | [5] -0.129 | [6] -0.057 | duvelisib -0.025 | gandotinib 0.068 | tozasertib -0.149 | [7] -0.077 | doramapimod -0.032 | ispinesib 0.22

FDFT1 (UniProt P37268)
Chain of UniProt P37268 (P37268 whole entry, looked up): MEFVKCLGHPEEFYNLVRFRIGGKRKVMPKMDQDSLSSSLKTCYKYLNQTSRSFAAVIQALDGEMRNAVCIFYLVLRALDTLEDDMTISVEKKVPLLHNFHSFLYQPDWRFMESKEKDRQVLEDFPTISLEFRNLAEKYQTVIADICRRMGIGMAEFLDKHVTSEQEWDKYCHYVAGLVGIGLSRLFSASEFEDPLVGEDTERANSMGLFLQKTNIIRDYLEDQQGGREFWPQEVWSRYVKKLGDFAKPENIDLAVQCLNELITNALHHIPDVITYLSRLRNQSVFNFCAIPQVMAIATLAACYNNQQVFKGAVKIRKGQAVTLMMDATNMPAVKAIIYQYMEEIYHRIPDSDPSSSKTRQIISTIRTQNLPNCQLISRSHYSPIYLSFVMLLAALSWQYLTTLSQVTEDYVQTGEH
active: filanesib 0.401 | duvelisib 0.32
inactive: [1] 0.123 | zotarolimus 0.014 | idasanutlin 0.013 | alisertib 0.008 | [2] -0.052 | gefitinib -0.01 | [3] 0.042 | lapatinib -0.023 | pictilisib 0 | [4] -0.009 | crizotinib 0.105 | [5] -0.032 | [6] -0.065 | gandotinib 0.061 | tozasertib -0.032 | [7] 0.174 | doramapimod 0.02 | ispinesib 0.077

GYS1 (UniProt P13807)
inactive: [1] -0.045 | filanesib 0.045 | zotarolimus 0.124 | idasanutlin 0.462 | alisertib -0.026 | [2] -0.109 | gefitinib -0.006 | [3] -0.165 | lapatinib 0.013 | pictilisib 0.219 | [4] 0.017 | crizotinib -0.097 | [5] -0.187 | [6] 0.311 | duvelisib -0.147 | gandotinib -0.015 | tozasertib -0.079 | [7] 0.184 | doramapimod 0.271 | ispinesib -0.231

GTF2E1 (UniProt P29083)
Chain of UniProt P29083 (P29083 whole entry, looked up): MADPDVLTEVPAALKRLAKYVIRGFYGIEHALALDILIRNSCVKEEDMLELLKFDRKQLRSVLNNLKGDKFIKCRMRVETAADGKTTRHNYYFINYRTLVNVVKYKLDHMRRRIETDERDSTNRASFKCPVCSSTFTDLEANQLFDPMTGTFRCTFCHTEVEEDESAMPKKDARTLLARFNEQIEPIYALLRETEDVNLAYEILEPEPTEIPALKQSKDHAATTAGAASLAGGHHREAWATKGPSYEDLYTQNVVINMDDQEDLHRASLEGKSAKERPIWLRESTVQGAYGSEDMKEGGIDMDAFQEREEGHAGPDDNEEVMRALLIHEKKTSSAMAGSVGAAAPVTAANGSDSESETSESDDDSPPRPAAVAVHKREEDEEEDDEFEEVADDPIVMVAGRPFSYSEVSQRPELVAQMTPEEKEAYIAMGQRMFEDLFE
inactive: [1] 0.042 | filanesib 0.01 | zotarolimus 0.004 | idasanutlin -0.032 | alisertib -0.026 | [2] 0.06 | gefitinib 0.013 | [3] 0.012 | lapatinib -0.037 | pictilisib -0.002 | [4] 0.008 | crizotinib 0.02 | [5] 0.118 | [6] -0.088 | duvelisib 0.035 | gandotinib -0.011 | tozasertib 0.046 | [7] 0.059 | doramapimod -0.03 | ispinesib -0.028

H2AFX (UniProt P16104)
inactive: [1] -0.06 | filanesib 0.393 | zotarolimus -0.3 | idasanutlin 0.484 | alisertib -0.007 | [2] -0.136 | gefitinib 0.049 | [3] -0.361 | lapatinib 0.054 | pictilisib -0.215 | [4] -0.09 | crizotinib -0.096 | [5] -0.39 | [6] 0.479 | duvelisib -0.128 | gandotinib 0.087 | tozasertib 0.073 | [7] -0.078 | doramapimod 0.348 | ispinesib -0.222

HMGCR isoform 3 (UniProt P04035)
inactive: [1] -0.097 | filanesib -0.027 | zotarolimus 0 | idasanutlin 0.188 | alisertib -0.146 | [2] 0.166 | gefitinib 0.01 | [3] -0.045 | lapatinib -0.066 | pictilisib -0.13 | [4] -0.259 | crizotinib 0.071 | [5] -0.234 | [6] -0.004 | duvelisib 0.003 | gandotinib 0.092 | tozasertib -0.088 | [7] -0.065 | doramapimod 0.025 | ispinesib 0.111

HOOK3 (UniProt Q86VS8)
Chain of UniProt Q86VS8 (Q86VS8 whole entry, looked up): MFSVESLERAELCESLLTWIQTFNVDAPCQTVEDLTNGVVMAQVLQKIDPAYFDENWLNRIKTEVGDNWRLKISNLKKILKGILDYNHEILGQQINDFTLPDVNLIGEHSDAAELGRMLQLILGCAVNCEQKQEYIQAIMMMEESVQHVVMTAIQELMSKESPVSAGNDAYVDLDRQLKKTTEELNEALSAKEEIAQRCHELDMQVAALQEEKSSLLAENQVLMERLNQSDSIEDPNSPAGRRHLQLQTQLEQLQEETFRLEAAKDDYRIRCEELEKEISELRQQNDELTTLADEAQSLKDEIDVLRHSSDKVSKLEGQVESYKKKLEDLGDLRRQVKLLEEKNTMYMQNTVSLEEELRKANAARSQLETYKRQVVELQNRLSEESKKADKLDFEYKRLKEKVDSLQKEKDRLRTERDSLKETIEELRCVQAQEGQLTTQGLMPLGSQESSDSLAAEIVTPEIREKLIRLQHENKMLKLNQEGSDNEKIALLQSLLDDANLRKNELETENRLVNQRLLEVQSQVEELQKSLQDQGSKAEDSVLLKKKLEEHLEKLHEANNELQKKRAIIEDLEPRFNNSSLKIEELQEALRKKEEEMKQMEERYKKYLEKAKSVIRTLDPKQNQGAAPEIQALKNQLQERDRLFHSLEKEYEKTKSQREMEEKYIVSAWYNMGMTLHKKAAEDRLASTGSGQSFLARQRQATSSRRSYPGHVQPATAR
inactive: [1] -0.074 | filanesib -0.108 | zotarolimus 0.001 | idasanutlin 0.036 | alisertib 0.07 | [2] 0.014 | gefitinib -0.006 | [3] 0.018 | lapatinib 0.032 | pictilisib -0.021 | [4] -0.042 | crizotinib -0.123 | [5] -0.05 | [6] 0.036 | duvelisib 0.05 | gandotinib -0.067 | tozasertib 0.037 | [7] 0.033 | doramapimod 0.019 | ispinesib -0.199

GUK1 isoform 2 (UniProt Q16774)
Chain of UniProt Q16774 (Q16774 whole entry, looked up): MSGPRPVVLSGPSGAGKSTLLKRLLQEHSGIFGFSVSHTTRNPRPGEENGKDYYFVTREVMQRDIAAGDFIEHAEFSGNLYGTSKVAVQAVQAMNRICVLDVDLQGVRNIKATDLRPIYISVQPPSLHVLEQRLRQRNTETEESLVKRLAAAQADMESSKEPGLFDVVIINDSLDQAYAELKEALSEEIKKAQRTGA
inactive: [1] 0.215 | filanesib -0.005 | zotarolimus 0.022 | idasanutlin -0.04 | alisertib -0.048 | [2] 0.155 | gefitinib -0.05 | [3] -0.019 | lapatinib -0.001 | pictilisib 0.017 | [4] 0.13 | crizotinib -0.007 | [5] 0.161 | [6] 0.049 | duvelisib 0.123 | gandotinib -0.03 | tozasertib 0.018 | [7] 0.102 | doramapimod -0.004 | ispinesib 0.012
